# In PubChem BioAssay AID588354 (The Scripps Research Institute Molecular Screening Center, 2011):
# In all, about 360,000 compounds went through this assay and about 430 (0.12%) were called active.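 Rule for the calls: active = inhibition above the campaign mean plus 3 SD, with each screening campaign given its own cutoff (cut at about 60% in these data); inactive = the rest.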 The list comes from a sample in which actives are over-represented; it also holds similar structures and randomly drawn compounds.
# Target: Nuclear receptor coactivator 1 (Homo sapiens) (UniProt Q15788)
# Assay: NCOA1 GAL4-fusion reporter inhibition – cell-based, luminescence, primary screen (AID 588354);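 note: 0% = DMSO treated cells and 100% = gossypol at 36 µM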
# Conditions: HEK293 GAL4-SRC1 luciferase reporter, at 3.6 µM, stronger effect = higher value
# Chain of Nuclear receptor coactivator 1 (Homo sapiens) (Q15788 whole entry, looked up, the tested form may be a part): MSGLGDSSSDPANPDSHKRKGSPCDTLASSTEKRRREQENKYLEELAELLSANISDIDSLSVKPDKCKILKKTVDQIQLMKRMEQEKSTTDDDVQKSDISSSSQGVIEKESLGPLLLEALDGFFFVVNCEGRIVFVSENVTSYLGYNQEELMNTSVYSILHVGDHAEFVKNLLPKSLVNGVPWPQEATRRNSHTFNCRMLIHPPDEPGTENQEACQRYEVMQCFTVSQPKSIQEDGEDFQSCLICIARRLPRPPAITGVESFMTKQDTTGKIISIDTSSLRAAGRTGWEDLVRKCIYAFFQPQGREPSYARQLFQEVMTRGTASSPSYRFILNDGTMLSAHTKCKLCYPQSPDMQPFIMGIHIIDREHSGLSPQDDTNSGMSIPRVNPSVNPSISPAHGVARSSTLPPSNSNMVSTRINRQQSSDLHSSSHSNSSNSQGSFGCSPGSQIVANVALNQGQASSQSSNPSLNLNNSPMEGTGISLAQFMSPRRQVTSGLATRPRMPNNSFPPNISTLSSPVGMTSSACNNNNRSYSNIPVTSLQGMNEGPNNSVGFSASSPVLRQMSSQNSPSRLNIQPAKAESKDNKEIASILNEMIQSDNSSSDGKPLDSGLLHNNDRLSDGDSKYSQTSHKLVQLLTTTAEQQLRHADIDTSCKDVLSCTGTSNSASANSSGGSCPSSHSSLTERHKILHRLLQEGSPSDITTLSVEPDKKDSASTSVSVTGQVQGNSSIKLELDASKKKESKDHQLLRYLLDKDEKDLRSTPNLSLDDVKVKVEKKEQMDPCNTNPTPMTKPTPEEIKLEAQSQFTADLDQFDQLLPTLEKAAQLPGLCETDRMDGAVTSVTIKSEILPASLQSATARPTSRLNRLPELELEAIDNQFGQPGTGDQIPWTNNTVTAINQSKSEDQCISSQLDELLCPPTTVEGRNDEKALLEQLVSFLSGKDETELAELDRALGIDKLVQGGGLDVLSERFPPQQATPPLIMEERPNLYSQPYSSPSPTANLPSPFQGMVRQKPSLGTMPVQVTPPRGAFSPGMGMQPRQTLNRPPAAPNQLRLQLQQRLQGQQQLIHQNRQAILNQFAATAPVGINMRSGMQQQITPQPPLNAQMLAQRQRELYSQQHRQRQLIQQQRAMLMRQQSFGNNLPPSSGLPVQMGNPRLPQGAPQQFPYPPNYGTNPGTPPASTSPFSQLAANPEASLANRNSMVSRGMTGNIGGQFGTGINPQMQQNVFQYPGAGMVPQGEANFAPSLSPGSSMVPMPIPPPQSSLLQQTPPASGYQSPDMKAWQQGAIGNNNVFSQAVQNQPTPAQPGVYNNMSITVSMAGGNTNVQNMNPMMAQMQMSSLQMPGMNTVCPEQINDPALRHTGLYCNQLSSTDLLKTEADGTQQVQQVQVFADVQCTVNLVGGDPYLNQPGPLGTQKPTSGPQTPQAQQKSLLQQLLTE
row,SMILES,inhibition
1,Cn1cc(/C=C/C(=O)N2CCCC(C(=O)c3ccc(C(F)(F)F)cc3)C2)cn1 (stereo unspecified),8.39% (inactive)
2,CC(C)CN(C(=O)CSc1nncn1C)C1CCS(=O)(=O)C1 (stereo unspecified),14% (inactive)
3,Cc1nc(COc2cc3oc(=O)cc(C)c3cc2Cl)cs1,-6.18% (inactive)
4,COc1cccc(OCc2cc(/C=N/NC(=O)c3nc(Cl)c(Cl)c(N)c3Cl)ccc2OC)c1,-14.2% (inactive)
5,CCSc1sc(CC)cc1C=O,-14.9% (inactive)
6,CCOC(=O)CC1COCCN1C(=O)c1cc(COc2ccc(F)c(F)c2)on1 (stereo unspecified),-5.67% (inactive)
7,O=C(c1ccc[nH]c1=S)N1CCN(S(=O)(=O)c2ccc(Br)cc2Cl)CC1,-3.09% (inactive)
8,O=C(NNS(=O)(=O)Cc1ccccc1)c1ccc([N+](=O)[O-])cc1,-4.79% (inactive)
9,O=C(CC(O)(C(F)(F)F)C(F)(F)F)Nc1ccc(Cl)c(Cl)c1,71.9% (active)
10,O=C(COC(=O)C1CCN(S(=O)(=O)c2ccc3c(c2)OCCO3)CC1)Nc1ccccc1OC(F)F,6.03% (inactive)
11,Cc1nc(-c2ccccc2)sc1-c1nc(-c2ccccc2)ncc1S(=O)(=O)c1ccccc1,7.02% (inactive)
12,O=C(c1ccc(F)c(S(=O)(=O)N2CCOCC2)c1)N(CCc1ccccc1)Cc1ccccc1,-1.71% (inactive)
13,O=C(Nc1cc(-c2nc3ncccc3o2)ccc1Cl)c1ccco1,-8.08% (inactive)
14,COc1ccc(CN2CCC(c3nc4ccc(Cl)cc4[nH]3)CC2)cc1,2.53% (inactive)
15,O=C(CCn1c(=S)[nH]c2cc3c(cc2c1=O)OCO3)NCc1ccc(Cl)cc1,10% (inactive)
16,CN(C)/C=C(/C(=O)c1ccccc1Cl)S(C)(=O)=O,-22.7% (inactive)
17,COc1ccc(C(=O)Nc2ccccc2C(=O)N/N=C/c2ccc(O)c(OC)c2)cc1,64.2% (active)
18,CC1(C(=O)O)CCC(C(=O)Nc2ccc(Cl)c(Cl)c2)C1(C)C (stereo unspecified),1.51% (inactive)
19,COc1ccc(CCN2C(=O)N(c3ccc(OC)cc3)C(=O)C2CC(=O)Nc2ccc(OC)cc2)cc1 (stereo unspecified),-12.4% (inactive)
20,CC(=O)NC1C(Oc2ccc(C=O)cc2)OC(COC(C)=O)C(OC(C)=O)C1OC(C)=O (stereo unspecified),-13.2% (inactive)
21,CCCCCCCCn1c2c(c(=N)c3c1CCC3)CCCC2,69% (active)
22,CSCCC(NC(=O)c1ccc(Cl)cc1Cl)C(=O)NNC(=O)c1csc(N2CCOCC2)n1 (stereo unspecified),-17% (inactive)
23,O=S(=O)(c1ccc(Cl)cc1)c1nc(-c2ccccc2F)oc1NCCN1CCOCC1,-8.54% (inactive)

row,SMILES,inhibition
1,CC1(C)CN(Cc2cccnc2)C(=O)[C@H]1CC(=O)Nc1ccc(Br)cc1,-2.09% (inactive)
2,CC(C)Oc1ccc(/C=N/NC(=O)c2nnn(-c3nonc3N)c2CN(C)C2CCCCC2)cc1,7.06% (inactive)
3,Nc1cc2c(cc1Br)-c1ccc(F)cc1C2=O,-13.1% (inactive)
4,CC1CCCC(C)N1/N=C/c1ccccc1OC(F)F (stereo unspecified),-2.18% (inactive)
5,COc1cc2c3c(c1)/C(=C1/SC(=S)NC1=O)C(=O)N3C(C)(C)C=C2C,-18% (inactive)
6,CCC(C)C(=O)Nc1cc([N+](=O)[O-])ccc1Cl (stereo unspecified),-3.1% (inactive)
7,CCN(CC)C(=O)[C@H]1C[C@H](CC(=O)NCC23CC4CC(CC(C4)C2)C3)C(=O)N2CCc3c([nH]c4cc(CCC(=O)N(C)C)ccc34)[C@]12C,4.03% (inactive)
8,c1cnc(NC2C3CC4CC(C3)CC2C4)nc1 (stereo unspecified),-13.6% (inactive)
9,Cc1cc(NC(=O)CSc2nccn2-c2ccc([N+](=O)[O-])cc2)no1,-17% (inactive)
10,O=c1ccc2c(-c3ccccc3S(=O)(=O)O)c3ccc(O)c(O)c3oc-2c1O,13.4% (inactive)
11,Cc1cc(C)n2nc(C(=O)N(C)C(c3ccccc3)c3ccccc3)nc2n1,-3.03% (inactive)
12,COC(=O)CNC(=O)c1ccc2c(c1)S(=O)(=O)c1ccccc1C2=O,-9.27% (inactive)
13,C[C@@H]1C[C@@H]2O[C@H]2/C=C\C=C\C(=O)Cc2c(Cl)c(O)cc(O)c2C(=O)O1,53.8% (inactive)
14,Cc1oc(C(N)=O)cc1COc1ccc(C(N)=O)cc1,11.6% (inactive)
15,CCOc1cc(/C=N/NC(=O)c2c(C)nc3ccc(Cl)cn23)ccc1O,0.11% (inactive)
16,CSc1ncccc1C(=O)Nc1cccc(S(=O)(=O)N2CCOCC2)c1,-16.1% (inactive)
17,Nc1nc(SCC(=O)N2CCN(S(=O)(=O)c3ccc(Cl)cc3)CC2)n[nH]1,9.56% (inactive)
18,O=C(NN=Cc1ccccc1O)NN=Cc1ccccc1O,63% (active)
19,CCn1c(SCC(=O)N2CCCC2=O)nc2ccccc21,16.1% (inactive)
20,CCN(CC)C(=O)CSC1c2ccccc2C(=O)N1c1ccccc1 (stereo unspecified),-5.03% (inactive)
21,O=C(O)C1CCCN1C1=NS(=O)(=O)c2ccccc21 (stereo unspecified),12.2% (inactive)
22,CC(C)(C)SCCSC1=CC(=O)CC(c2ccccc2)C1 (stereo unspecified),-111% (inactive)
23,CC1=CC(C)(C)Nc2ccc(OC(=O)CN3C(=O)C4CCCCC4C3=O)cc21 (stereo unspecified),-14.7% (inactive)

row,SMILES,inhibition
1,COc1ccc(OC)c(Nc2nc3ccccc3n3cnnc23)c1,1.7% (inactive)
2,CC(=O)Nc1ccc(C(=O)Nc2cc(S(=O)(=O)N3CCOCC3)ccc2N2CCOCC2)cc1,-2.37% (inactive)
3,CCn1nc(C)c(CNC(=O)C2CCC(=O)N(Cc3cccc(F)c3)C2)c1C (stereo unspecified),-37.5% (inactive)
4,Cc1cccc(C(=O)N2CCCC(Nc3ccc(C(C)C)cc3)C2)n1 (stereo unspecified),1.61% (inactive)
5,O=C(NC1CCCC1)C(c1ccc(N2CCOCC2)cc1)N(C(=O)c1ccco1)c1ccccc1F (stereo unspecified),5.48% (inactive)
6,CC1(C)CC(N2CCN(C(c3ccccc3)c3ccccc3)CC2)=CC(=[N+]2CCCCC2)C1,77% (active)
7,C[C@@H](C(=O)N1CCNCC1)n1cc(CCC(=O)O)nn1,3.05% (inactive)
8,CCN(CC)CCCNC(=O)c1c(O)c2cc(F)cc3c2n(c1=O)C(C)CC3 (stereo unspecified),-12.1% (inactive)
9,O=C(NCCN1CCOCC1)c1cc(Sc2cccc(Cl)c2)nc2ccccc12,-5.48% (inactive)
10,CC(C)(C)NC(=O)C(c1ccco1)N(Cc1ccc2c(c1)OCO2)C(=O)Cn1nnc2ccccc21 (stereo unspecified),11.9% (inactive)
11,CN(C)S(=O)(=O)c1ccc(Oc2ccc(S(=O)(=O)N(C)C)cc2)cc1,21.5% (inactive)
12,Cc1ccnc2nc(C(=O)OCC(=O)N(CC(C)C)CC(C)C)nn12,2.84% (inactive)
13,CCOC(=O)c1cc(C(=O)Nc2ccc(S(=O)(=O)Nc3ccc(OC)cc3)cc2)nn1C,7.15% (inactive)
14,COc1ccc(Cn2cccc(NC(=O)Nc3ccc(C#N)cc3)c2=O)cc1,13.7% (inactive)
15,O=C(CC1Nc2ccccc2NC1=O)Nc1ccccc1 (stereo unspecified),-51.2% (inactive)
16,O=C(COC(=O)c1ccco1)Nc1ccc(Cl)cn1,-10.8% (inactive)
17,CCOc1ccccc1NS(=O)(=O)c1c[nH]c(C(=O)OC)c1,-15% (inactive)
18,CCOC(=O)N1CCC(O)(c2cc(C)c(C)cc2C)CC1,-15.8% (inactive)
19,COC(=O)c1ccc(NC(=O)CSc2nncc3ccc(OC)c(OC)c23)cc1,-23.3% (inactive)
20,COCC1CCCN(Cc2nc(-c3ccc4c(c3)OCO4)no2)C1 (stereo unspecified),-70.5% (inactive)
21,Brc1ccc2ncnc(NCc3cccnc3)c2c1,66.1% (active)
22,CCCc1noc2c1/C(=N\O)CCC2,7.65% (inactive)
23,COc1ccc(-c2nnc(SCC(=O)Nc3cccnc3Cl)n2C)cc1,16.4% (inactive)

row,SMILES,inhibition
1,CCn1nc(NC(=O)c2ccco2)c2cc3ccc(C)cc3nc21,5.64% (inactive)
2,O=C(CN1C(=O)c2ccccc2S1(=O)=O)N1CCc2ccccc21,73% (active)
3,COCCCC1CCN(C(=O)C2CCC(=O)N(C3CCCCCC3)C2)CC1 (stereo unspecified),2.7% (inactive)
4,CC(Oc1ccc(Cl)cc1Cl)C(=O)/C=C/N(C)C (stereo unspecified),-17.4% (inactive)
5,CCN(CC(=O)Nc1ccc2c(c1)OCCO2)Cc1cc(=O)oc2cc(C)c(C)cc12,1.42% (inactive)
6,Cc1cc(C)cc(NC(=O)CSCc2cnn(-c3ccccc3)c2-n2cccc2)c1,0.69% (inactive)
7,CC(=O)c1cccc(NC(=O)N2CCCC2C(=O)NCCC(C)C)c1 (stereo unspecified),-16% (inactive)
8,C=CCOc1cccc(C2NC(=O)c3ccccc3O2)c1 (stereo unspecified),3.13% (inactive)
9,Cc1nnc(C)c2c(C)n(N)c(C)c12,3.29% (inactive)
10,Cc1ccc(N2C(=O)CN=C2Nc2nc(C)cc(C)n2)cc1,0.5% (inactive)
11,CC12C(=O)N(n3cnnc3)C(=O)C1C1C=CC2C1 (stereo unspecified),-10.2% (inactive)
12,Cc1cc(=O)oc2c3c(cc(OCC(=O)NCC(O)c4ccccc4)c12)OC(C)(C)CC3 (stereo unspecified),-22.4% (inactive)
13,CCC(C)NC(=O)c1cc(Cl)ccc1OC (stereo unspecified),3% (inactive)
14,COc1ccc(OC)c(S(=O)(=O)Nc2cccc(-c3ccc4nncn4n3)c2)c1,-20.7% (inactive)
15,COc1ccc2c(c1)N(C)/C(=C1/SC(=S)N(NC(C)=O)C1=O)S2,-35.2% (inactive)
16,Cc1ccc(S(=O)(=O)N2CCN=C2SCc2c(F)cccc2Cl)cc1,-14.6% (inactive)
17,FC(F)(F)c1nc(-c2ccccc2)ncc1-c1nnnn1-c1ccccc1,2.72% (inactive)
18,N#CC1(NC(=O)COC(=O)CSc2ccc(F)cc2)CCCCC1,20.2% (inactive)
19,COc1ccc(-c2c(C#N)cnc(C)c2C)c(O)c1OC,-0.11% (inactive)
20,CN(c1ccc2nc3ccccc3c(=O)n2n1)C1CCCCC1,71.9% (active)
21,O=C(Cc1ccccn1)c1ccc(O)cc1O,-0.25% (inactive)
22,Cn1c(-c2ccc(C(F)(F)F)cc2)cc2onc(-c3ccccc3)c2c1=O,-53.3% (inactive)
